The values that follow come from PubChem BioAssay (NCATS).

Test [1] can be described thus: Quantitative High-Throughput drug screen in 47 multiple myeloma cell lines against the NCATS MIPE library collection: KMS12BM_JCRB cell viability assay (AID 1918971). Also: nearly all actives have a fitted effect of over 35% in size. As to conditions: KMS12BM myeloma viability, CellTiter-Glo ATP, 48 h; series mostly up to 45.8 µM. The method, boiled down:
(§1)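 qHTS of the MIPE 4.0 collection: 500 myeloma cells/well, 48 h drug exposure at 37C in 5% CO2, then CellTiter-Glo for 5 min at room temperature before luminescence reading.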
A general note: Cellular ATP, detected with luciferase, serves as a proxy for viable cell number.

Test [2] can be described thus: Quantitative High-Throughput drug screen in 47 multiple myeloma cell lines against the NCATS MIPE library collection: KMS26_JCRB cell viability assay (AID 1918975). Also: nearly all actives have a fitted effect of over 45% in size. The settings on record: KMS26 myeloma cells viability, CellTiter-Glo ATP, 48 h; series mostly up to 45.8 µM. The method in brief: as §1
A short description of test [3]: Quantitative High-Throughput drug screen in 47 multiple myeloma cell lines against the NCATS MIPE library collection: NCIH929_DSMZ cell viability assay (AID 1918978). Also: nearly all actives have a fitted effect of over 35% in size. The settings on record: NCI-H929 myeloma viability, CellTiter-Glo ATP, 48 h; series mostly up to 45.8 µM. The method in brief: (§2)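 500 cells/well; MIPE 4.0 drugs pin-transferred; 48 h, 37C, 5% CO2. CellTiter-Glo, 5 min RT, luminescence. Controls: DMSO 100%, media 0%.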

Test [4] in a line: Quantitative High-Throughput drug screen in 47 multiple myeloma cell lines against the NCATS MIPE library collection: OCIMY1_PLB cell viability assay (AID 1918979). Also: nearly all actives have a fitted effect of over 35% in size. The settings on record: OCI-MY1 myeloma viability, CellTiter-Glo ATP, 48 h; series mostly up to 45.8 µM. The method in brief:
as §2

The nature of test [5]: Quantitative High-Throughput drug screen in 47 multiple myeloma cell lines against the NCATS MIPE library collection: MM1R_ATCC cell viability assay (AID 1918981). Also: nearly all actives have a fitted effect of over 35% in size. The settings on record: MM1R multiple myeloma cells, CellTiter-Glo viability, 48 h; series mostly up to 45.8 µM. The method, boiled down:
as §2

Test [6] can be described thus: Quantitative High-Throughput drug screen in 47 multiple myeloma cell lines against the NCATS MIPE library collection: L363_DSMZ cell viability assay (AID 1918984). Also: nearly all actives have a fitted effect of over 40% in size. As to conditions: L363 myeloma viability, CellTiter-Glo ATP luminescence, 48 h; series mostly up to 45.8 µM. The method, boiled down: as §2
Test [7] is described as follows: Quantitative High-Throughput drug screen in 47 multiple myeloma cell lines against the NCATS MIPE library collection: OCIMY7_PLB cell viability assay (AID 1918987). Also: nearly all actives have a fitted effect of over 65% in size. The settings on record: OCI-MY7 myeloma viability, CellTiter-Glo ATP, 48 h; viability (% of DMSO): at 45.8 µM (top of the series). The method in brief: as §2
Test [8] is described as follows: Quantitative High-Throughput drug screen in 47 multiple myeloma cell lines against the NCATS MIPE library collection: OPM1_PLB cell viability assay (AID 1918989). Also: nearly all actives have a fitted effect of over 40% in size. The settings on record: CellTiter-Glo, 48 h; series mostly up to 45.8 µM. The method in brief: as §2
Test [9] is described as follows: Quantitative High-Throughput drug screen in 47 multiple myeloma cell lines against the NCATS MIPE library collection: SKMM1_PLB cell viability assay (AID 1919863). Also: nearly all actives have a fitted effect of over 35% in size. As to conditions: SKMM1 myeloma viability, CellTiter-Glo ATP, 48 h; viability: active compounds read low. The method in brief:
as §2

A short description of test [10]: Quantitative High-Throughput drug screen in 47 multiple myeloma cell lines against the NCATS MIPE library collection: KMS12PE_JCRB cell viability assay (AID 1918972). Also: nearly all actives have a fitted effect of over 30% in size. The settings on record: KMS12PE myeloma viability, CellTiter-Glo ATP, 48 h; series mostly up to 45.8 µM. The method in brief:
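CellTiter-Glo luminescence (ATP) after 48 h compound exposure, 37C/5% CO2; 500 cells/well; MIPE 4.0 approved/investigational drugs pinned in; DMSO = 100%, media only = 0% viability.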

Test [11] can be described thus: Quantitative High-Throughput drug screen in 47 multiple myeloma cell lines against the NCATS MIPE library collection: KMS20_JCRB cell viability assay (AID 1918973). Also: nearly all actives have a fitted effect of over 45% in size. The settings on record: CellTiter-Glo ATP, 48 h; series mostly up to 45.8 µM. The method, boiled down:
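Steps: seed 500 cells per well; pin-transfer MIPE 4.0 library; incubate 48 h at 37C, 5% CO2, humidified; add CellTiter-Glo, 5 min room temperature; read luminescence.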

Test [12] is described as follows: Quantitative High-Throughput drug screen in 47 multiple myeloma cell lines against the NCATS MIPE library collection: LP1_DSMZ cell viability assay (AID 1918982). Also: nearly all actives have a fitted effect of over 35% in size. The settings on record: LP1 myeloma viability, CellTiter-Glo ATP luminescence, 48 h; series mostly up to 45.8 µM. The method in brief: as §2
A short description of test [13]: Quantitative High-Throughput drug screen in 47 multiple myeloma cell lines against the NCATS MIPE library collection: KMS34_JCRB cell viability assay (AID 1918985). Also: nearly all actives have a fitted effect of over 40% in size. As to conditions: KMS34 myeloma viability, CellTiter-Glo ATP luminescence, 48 h; series mostly up to 45.8 µM. The method, boiled down: as §2
Test [14] is described as follows: Quantitative High-Throughput drug screen in 47 multiple myeloma cell lines against the NCATS MIPE library collection: MMM1_PLB cell viability assay (AID 1918976). Also: nearly all actives have a fitted effect of over 35% in size. The settings on record: MMM1 myeloma cells viability, CellTiter-Glo, 48 h; series mostly up to 45.8 µM. The method in brief: as §2
Test [15] can be described thus: Quantitative High-Throughput drug screen in 47 multiple myeloma cell lines against the NCATS MIPE library collection: MM1S_ATCC cell viability assay (AID 1918980). Also: nearly all actives have a fitted effect of over 45% in size. The settings on record: MM1S myeloma viability, CellTiter-Glo ATP luminescence, 48 h; series mostly up to 45.8 µM. The method in brief:
as §2

Test [16] is described as follows: Quantitative High-Throughput drug screen in 47 multiple myeloma cell lines against the NCATS MIPE library collection: KMS28PE_JCRB cell viability assay (AID 1918983). Also: nearly all actives have a fitted effect of over 35% in size. The settings on record: KMS28PE multiple myeloma viability, CellTiter-Glo ATP, 48 h; series mostly up to 45.8 µM. The method in brief:
as §2

A short description of test [17]: Quantitative High-Throughput drug screen in 47 multiple myeloma cell lines against the NCATS MIPE library collection: OCIMY5_PLB cell viability assay (AID 1918988). Also: nearly all actives have a fitted effect of over 65% in size. As to conditions: OCI-MY5 myeloma viability, ATP luminescence, 48 h; series mostly up to 45.8 µM. The method in brief:
as §2

Test [18] can be described thus: Quantitative High-Throughput drug screen in 47 multiple myeloma cell lines against the NCATS MIPE library collection: U266_ATCC cell viability assay (AID 1919864). Also: nearly all actives have a fitted effect of over 35% in size. As to conditions: U266 myeloma viability, CellTiter-Glo ATP luminescence, 48 h; series mostly up to 45.8 µM. The method in brief: as §2

Inconclusive results are not listed. A number with no mark means an inactive call. Calls of active or inactive are those of the source. Calls follow the shape of the dose curve; as a rule, active = well fitted curve in the direction sought with a large enough effect; inconclusive = small, poorly fitted or top-dose-only effect, or another doubt; inactive = no such curve, though single readings can be large; an effect the other way counts as inactive or inconclusive.
Potency is read from the fitted curve at half-maximal effect.

For the compound `N#CC(=C(N)Sc1ccccc1N)C(C#N)=C(N)Sc1ccccc1N`, the Potency entry in test [1] and in test [4] was “inactive” in each case. The Potency was 1.32 µM (active) in test [2]; 14.8 µM (active) in test [3]; 1.18 µM (active) in test [5]; 10.5 µM (active) in [6]; 662 nM (active) in test [7]; 20.9 µM (active) in [8]. Further, the Potency in [9] was 1.32 µM (active).
Turning to `Cc1ccc(C(C)(O)c2nc3ccccc3s2)c(C)c1` (stereo not drawn), the Potency entry in [10], in test [11], in test [2], in test [3], in test [4] and in [12] was “inactive” in each case. In addition, the Potency entry in test [6] and in test [13] was “inactive” throughout. Moreover, the viability (commonly a read-out of living cells in per cent, often relative to untreated cells) in [9] was 94%.
As for `CNC1CCC(N(Cc2cccc(-c3ccncc3)c2)C(=O)c2sc3c(F)ccc(F)c3c2Cl)CC1` (stereo not drawn), the Potency in test [10] was 10.5 µM (active); in [11], 1.48 µM (active); in [2], 16.6 µM (active); in [14], 26.4 µM (active); in test [3], 4.69 µM (active); in [4], 23.5 µM (active). Further, the Potency was 14.8 µM (active) in [15]; 18.7 µM (active) in test [5]; 23.5 µM (active) in test [12]; 16.6 µM (active) in test [16]; 11.8 µM (active) in test [6]; 66.2 nM (active) in test [7]. Also, the Potency in test [17] was 18.7 µM (active); in test [8] it was 13.2 µM (active); in test [9], 18.7 µM (active); in [18], 18.7 µM (active).
Turning to `CC[C@H]1OC(=O)[C@H](C)C(=O)[C@H](C)[C@@H](O[C@H]2O[C@H](C)C[C@H](N(C)C)[C@@H]2O)[C@](C)(OC)C[C@@H](C)C(=O)[C@H](C)[C@H]2N(CCCCn3cnc(-c4cccnc4)c3)C(=O)O[C@]12C`, the Potency is 29.6 µM (active) in test [1]; 18.7 µM (active) in test [14]; 16.6 µM (active) in test [5]; 14800 nM (active) in [7]; 26.4 µM (active) in [17]. Besides, the Potency entry in test [8] and in test [18] was “inactive” in each case.
With `Nc1nc(F)nc2c1ncn2[C@@H]1O[C@H](COP(=O)(O)O)[C@@H](O)[C@H]1O`, the Potency is 16.6 µM (active) in test [1], 18.7 µM (active) in test [5] and 23.5 µM (active) in test [17]. Besides, the Potency entry in [2] and in [8] was “inactive” each time.
Take `COc1ccc(-c2cc(=O)c3c(O)cc(O)cc3o2)cc1O`: the Potency in test [10] is 5.9 µM (active); in test [11], 4.18 µM (active); in test [2], 5.9 µM (active); in test [14], 0.935 µM (active); in test [15], 6.62 µM (active); in test [5], 16.6 µM (active). The Potency in [6] is 5.9 µM (active); in test [13], 20.9 µM (active); in test [7], 3720 nM (active); in test [17], 2.64 µM (active); in test [8], 7.43 µM (active); in [18], 8.33 µM (active). Besides, the Potency entry in [4] and in [16] was “inactive” throughout. For the same compound, in [9], the viability is 119%.
Turning to `CC(C)OC(=O)C(C)(C)Oc1ccc(C(=O)c2ccc(Cl)cc2)cc1`, the Potency in test [1] is 13.2 µM (active); in test [2] it was 11.8 µM (active); in [14] it was 18.7 µM (active); in test [16], 16.6 µM (active). The Potency result in [4], in test [15] and in test [6] was “inactive” each time.
